Assay results taken from PubChem BioAssay (NCATS).
Several values for one entry are separate records, joined by “and”; a condition that tells them apart may be missing. Equal values may be shown once. Records with an inconclusive call do not appear. Activity calls are given as the source filed them. Calls follow the shape of the dose curve; as a rule, active = well fitted inhibition curve with a large enough effect; inconclusive = small, poorly fitted or top-dose-only effect; inactive = flat fitted curve, though single readings scatter. Where a SMILES comes first, the peptide text is derived from it. Bridges are numbered along the chain shown (N, C = ends). [ ]: non-standard residue; d: D form. The star is where a group is joined. X1 = CC[C@@H](C)[C@@H](N)C1=N[C@H](C(=O)*)CS1; d(aIle) = CC[C@H](C)[C@@H](N)C(=O)O; dOrn = NCCC[C@@H](N)C(=O)O

test system: KB-3-1; assay: Cytotoxic Profiling of Annotated Libraries Using Quantitative High-Throughput Screening (AID 1296008); settings: Five cell lines viability, CellTiter-Glo ATP luminescence, 48-72 h; max response: hits give low values; also: nearly all actives have a fitted effect of over 60% in size
Outline: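 Cells exposed to compounds for 48 or 72 hr at 37 degrees Celsius. Viability read as ATP-coupled luminescence with CellTiter-Glo after 10 min at room temperature.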
% is scaled to controls: 0 for no effect and ±100 for the full control effect.

| Structure (SMILES) | max response |
| --- | --- |
| CN1CCN(C(c2ccccc2)c2ccc(Cl)cc2)CC1 (stereo not drawn) | 0.99% (inactive) |
| C[C@@H]1C[C@H]2[C@@H]3C[C@H](F)C4=CC(=O)C=C[C@]4(C)[C@@]3(Cl)[C@@H](O)C[C@]2(C)[C@H]1C(=O)COC(=O)C(C)(C)C | 41.6% (inactive) |
| CCCCCCCCCCCCCCCC(=O)OC[C@@H](O)[C@H]1OC[C@H](O)[C@H]1O | -3.59% (inactive) |
| CO/N=C(\C(=O)N[C@@H]1C(=O)N2C(C(=O)O)=C(C[N+]3(C)CCCC3)CS[C@H]12)c1csc(N)n1 | 2.85% (inactive) |
| CC[C@@H](C)[C@@H](N)C1=N[C@H](C(=O)N[C@@H](CC(C)C)C(=O)N[C@@H](CCC(=O)O)C(=O)N[C@@H](C(=O)N[C@@H]2CCCCNC(=O)[C@@H](CC(N)=O)NC(=O)[C@@H](CC(=O)O)NC(=O)[C@@H](Cc3cnc[nH]3)NC(=O)[C@@H](Cc3ccccc3)NC(=O)[C@@H]([C@H](C)CC)NC(=O)[C@@H](CCCN)NC2=O)[C@@H](C)CC)CS1 (X1-LE[d(aIle)][dK][dOrn][dI][dF][dH][dD][dN]; lactam 4-C) | 3.54% (inactive) and -18.2% (inactive) |
| CC(C)CN(C[C@@H](O)[C@H](Cc1ccccc1)NC(=O)O[C@@H]1CCOC1)S(=O)(=O)c1ccc(N)cc1 | 0.899% (inactive) |
| CO/N=C(\C(=O)N[C@@H]1C(=O)N2C(C(=O)[O-])=C(C[n+]3ccc(N)n3CCO)CS[C@H]12)c1csc(N)n1 | 5.24% (inactive) |
| C[S+](C)CCC(N)C(=O)O (stereo not drawn) | 3.56% (inactive) |
